Calls of active or inactive are those of the source.
What was measured:
Albumin (Bos taurus) = Albumin (Bos taurus) (UniProt P02769); assay: bovine serum albumin binders on microarray, profiling panel, artefact control for SMM control protein annotation, biochemical, small-molecule microarray, Alexa647 label, 635/667 nm fluorescence (AID 1118); details: BSA-A647 binding, fluorescence 635 nm, higher = more signal;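 also: score merges 667 nm emission intensity and signal-to-noise per printed compound spot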
Chain of Albumin (Bos taurus) (P02769 whole entry, looked up): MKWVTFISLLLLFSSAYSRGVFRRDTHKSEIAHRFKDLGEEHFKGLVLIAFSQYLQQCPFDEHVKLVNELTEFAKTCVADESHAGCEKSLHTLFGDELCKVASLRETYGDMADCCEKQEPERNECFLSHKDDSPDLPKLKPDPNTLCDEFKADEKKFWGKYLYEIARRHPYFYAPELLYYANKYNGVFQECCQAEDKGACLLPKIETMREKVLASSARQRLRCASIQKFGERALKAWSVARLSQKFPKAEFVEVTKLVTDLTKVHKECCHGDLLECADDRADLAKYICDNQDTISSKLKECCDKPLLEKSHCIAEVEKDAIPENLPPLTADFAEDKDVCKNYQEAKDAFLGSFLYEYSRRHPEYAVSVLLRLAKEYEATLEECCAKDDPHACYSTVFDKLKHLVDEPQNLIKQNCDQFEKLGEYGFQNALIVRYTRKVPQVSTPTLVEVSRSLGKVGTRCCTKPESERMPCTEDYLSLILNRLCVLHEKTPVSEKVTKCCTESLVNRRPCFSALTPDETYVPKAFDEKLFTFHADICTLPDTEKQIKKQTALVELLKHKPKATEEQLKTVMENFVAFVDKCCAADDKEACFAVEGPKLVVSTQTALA

[1] = small-molecule microarray binders of probe aXIP, primary screen, biochemical, NeuroSMM set, 635/667 nm fluorescence (AID 1119); details: higher = more signal, called active from +8 up or from −8 down;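 also: probe is the protein aXip251-270 applied at 1 µg/mL to compound-printed slides; binding of probe to printed compounds measured as 667 nm fluorescence plus signal to noise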
[2] = small-molecule binders of probe aNOTCH3, primary screen, biochemical, small-molecule microarray, 635/667 nm fluorescence (AID 1120); details: higher = more signal;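 also: probe is a biotin-tagged antibody raised against NOTCH3 rather than NOTCH3 protein; score merges spot fluorescence near 667 nm with spot signal to noise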
[3] = small-molecule binders of probe aNOTCH2, primary screen, biochemical, small-molecule microarray, 635/667 nm fluorescence (AID 1121); details: higher = more signal;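 also: score merges feature fluorescence read at 667 nm with its signal to noise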
[4] = target: Carbonic anhydrase 2 (Homo sapiens) (UniProt P00918); assay: CAII small-molecule binders, profiling panel, biochemical, small-molecule microarray, Alexa647-labelled CAII (AID 1122); details: CAII-A647 binding fluorescence, higher = more signal
[5] = COS7 lysate on small-molecule microarray, probe aHis, 635 nm (AID 1123); details: COS7 cell lysate, fluorescence, higher = more signal;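 also: z-score combines 667nm fluorescence intensity with signal-to-noise per printed compound spot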
[6] = compound binding in COS7 lysate, probe aLAP1, primary screen, cell lysate, small-molecule microarray (AID 1124); details: probe aLAP1, fluorescence, higher = more signal;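 also: lysate comes from COS7 cells expressing LAP1 and is applied at 0.3 µg/mL; score merges spot fluorescence near 667 nm with signal-to-noise over triplicate slides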
Sam68 (KHDRBS1) = assay: Sam68 small-molecule binders, primary screen, biochemical, small-molecule microarray, 635 nm fluorescence (AID 1125); details: small-molecule microarray binding, higher = more signal;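 also: score merges 667 nm channel intensity with signal to noise over triplicate slides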
[7] = test system: Chordin-like protein 2 (CHRDL2); assay: CHRDL2 small-molecule binders, primary screen, biochemical, small-molecule microarray, 635 nm fluorescence (AID 1126); details: small-molecule microarray binding, fluorescence 635 nm; higher = more signal;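 also: printed compound slides probed with Chrdl2 protein at 4 µg/mL for 1 h at 4 C; score merges 667 nm emission intensity with signal to noise over three replicate slides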
[8] = target: Concanavalin-A (Canavalia ensiformis) (UniProt P02866); assay: ConA small-molecule binders, primary screen, artefact control for SMM control protein annotation, biochemical, small-molecule microarray, Alexa647 label, 635 nm (AID 1127); details: ConA-A647 binding fluorescence, higher = more signal;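 also: z combines 667 nm emission intensity with signal-to-noise across three replicate slides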
Chain of Concanavalin-A (Canavalia ensiformis) (P02866 whole entry, looked up): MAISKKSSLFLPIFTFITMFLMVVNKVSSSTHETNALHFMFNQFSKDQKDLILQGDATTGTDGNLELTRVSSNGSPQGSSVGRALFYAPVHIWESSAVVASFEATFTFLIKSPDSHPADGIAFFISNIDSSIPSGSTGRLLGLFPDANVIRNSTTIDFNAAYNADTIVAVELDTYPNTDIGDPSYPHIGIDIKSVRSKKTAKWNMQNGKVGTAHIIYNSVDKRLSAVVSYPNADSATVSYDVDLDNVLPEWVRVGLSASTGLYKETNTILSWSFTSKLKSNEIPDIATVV

[9] = anti-His antibody binders, primary screen, artefact control for SMM control protein annotation, biochemical, small-molecule microarray, 635 nm fluorescence (AID 1128); details: anti-His Alexa647 antibody binding, higher = more signal;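 also: score merges feature fluorescence with signal-to-noise for each printed compound spot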
[10] = test system: Human papillomavirus type 1a E7 protein (residues 1-88); assay: HPV1a E7 small-molecule binders, primary screen, biochemical, small-molecule microarray, residues 1-88, 635 nm (AID 1129); details: small-molecule microarray binding, fluorescence 635 nm; higher = more signal
[11] = target: Focal adhesion kinase 1 (Homo sapiens) (UniProt Q05397); assay: small-molecule microarray binders of FAK, primary screen, biochemical, 635/667 nm fluorescence, BSA, DTT (AID 1130); details: PTK2 binding, 635 nm fluorescence, higher = more signal;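 also: composite of spot emission at 667 nm and signal to noise over triplicate slides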
Chain of Focal adhesion kinase 1 (Homo sapiens) (Q05397 whole entry, looked up): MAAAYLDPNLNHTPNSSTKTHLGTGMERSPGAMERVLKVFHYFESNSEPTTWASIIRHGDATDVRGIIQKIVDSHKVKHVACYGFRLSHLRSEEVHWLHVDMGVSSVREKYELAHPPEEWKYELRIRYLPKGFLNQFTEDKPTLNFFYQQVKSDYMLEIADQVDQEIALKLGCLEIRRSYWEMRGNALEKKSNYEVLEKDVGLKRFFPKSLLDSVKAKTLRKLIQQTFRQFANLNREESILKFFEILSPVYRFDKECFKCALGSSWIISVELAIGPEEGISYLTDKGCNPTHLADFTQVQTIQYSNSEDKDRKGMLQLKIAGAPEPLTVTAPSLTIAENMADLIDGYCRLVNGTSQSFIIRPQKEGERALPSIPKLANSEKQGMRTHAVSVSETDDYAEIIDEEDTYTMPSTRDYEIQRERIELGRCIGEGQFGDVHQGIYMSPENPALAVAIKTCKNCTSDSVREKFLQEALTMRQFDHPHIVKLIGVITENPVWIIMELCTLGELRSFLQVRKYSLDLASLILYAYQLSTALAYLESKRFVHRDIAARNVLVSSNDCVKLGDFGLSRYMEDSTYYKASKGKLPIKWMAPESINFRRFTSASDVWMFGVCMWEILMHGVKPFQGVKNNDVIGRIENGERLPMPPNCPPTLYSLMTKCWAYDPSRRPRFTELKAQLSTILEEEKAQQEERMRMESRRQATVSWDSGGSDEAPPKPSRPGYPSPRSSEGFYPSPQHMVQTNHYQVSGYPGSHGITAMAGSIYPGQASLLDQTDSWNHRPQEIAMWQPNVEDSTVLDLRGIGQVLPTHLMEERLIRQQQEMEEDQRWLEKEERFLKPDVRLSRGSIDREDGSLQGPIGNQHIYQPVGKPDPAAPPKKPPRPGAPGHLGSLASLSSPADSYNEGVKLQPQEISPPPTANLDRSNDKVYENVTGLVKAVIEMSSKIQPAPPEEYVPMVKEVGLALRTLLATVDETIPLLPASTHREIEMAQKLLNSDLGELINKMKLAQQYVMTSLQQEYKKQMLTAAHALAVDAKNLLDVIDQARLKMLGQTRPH

[12] = test system: Fibrinogen (Alexa647-labelled); assay: fibrinogen binders on compound microarrays, profiling panel, artefact control for SMM control-protein annotation, biochemical, small-molecule microarray, 635/667 nm fluorescence (AID 1131); details: fibrinogen-A647 binding fluorescence, higher = more signal;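 also: z-score merges 667 nm fluorescence with per-spot signal-to-noise over triplicate slides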
[13] = target: Follistatin (Homo sapiens) (UniProt P19883); assay: follistatin binders on small-molecule microarrays, primary screen, biochemical, small-molecule microarray, 635/667 nm fluorescence (AID 1132); details: FST binding, 635 nm fluorescence, higher = more signal
Chain of Follistatin (Homo sapiens) (P19883 whole entry, looked up): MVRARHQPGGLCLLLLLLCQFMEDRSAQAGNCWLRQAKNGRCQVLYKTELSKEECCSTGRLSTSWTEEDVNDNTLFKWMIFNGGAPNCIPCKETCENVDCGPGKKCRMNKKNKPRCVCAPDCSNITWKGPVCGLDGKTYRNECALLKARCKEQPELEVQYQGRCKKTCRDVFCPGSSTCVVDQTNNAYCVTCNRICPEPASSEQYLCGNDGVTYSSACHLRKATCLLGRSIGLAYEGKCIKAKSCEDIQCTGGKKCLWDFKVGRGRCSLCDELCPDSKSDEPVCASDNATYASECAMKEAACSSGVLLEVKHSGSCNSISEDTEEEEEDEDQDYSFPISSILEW

[14] = target: Fibroblast growth factor 2 (Homo sapiens) (UniProt P09038); assay: FGF2 binders on small-molecule microarrays, primary screen, biochemical, small-molecule microarray, 635/667 nm fluorescence (AID 1133); details: small-molecule microarray binding, FGF2, fluorescence 635/667; higher = more signal
Chain of Fibroblast growth factor 2 (Homo sapiens) (P09038 whole entry, looked up): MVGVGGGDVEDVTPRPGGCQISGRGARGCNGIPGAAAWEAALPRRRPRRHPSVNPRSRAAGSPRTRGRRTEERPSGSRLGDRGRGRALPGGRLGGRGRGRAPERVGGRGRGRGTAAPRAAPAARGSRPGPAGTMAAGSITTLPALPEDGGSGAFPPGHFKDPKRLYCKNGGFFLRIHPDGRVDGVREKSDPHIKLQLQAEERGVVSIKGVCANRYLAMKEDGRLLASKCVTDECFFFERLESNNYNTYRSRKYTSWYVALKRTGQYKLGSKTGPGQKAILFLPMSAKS

[15] = mitochondrial membrane potential change in A549 cells, profiling panel, cell-based, JC-1 fluorescence, basal, 24 h, 100 nL (AID 1138); details: higher = more signal;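 also: A549 lung adenocarcinoma cells under basal conditions with no added stimulus; test concentration not given here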
Lefty1 = Lefty1 binders on small-molecule microarrays, primary screen, biochemical, small-molecule microarray, 635/667 nm fluorescence (AID 1139); details: small-molecule microarray binding, fluorescence 635/667; higher = more signal
[16] = test system: wheat germ agglutinin (Triticum aestivum), Alexa647-labelled; assay: wheat germ agglutinin binders on compound microarrays, profiling panel, artefact control for SMM control-protein annotation, biochemical, small-molecule microarray, 635/667 nm fluorescence (AID 1140); details: WGA-A647 binding, 635 nm fluorescence, higher = more signal;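 also: score merges 667 nm feature emission with signal to noise over triplicate slides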
[17] = target: Luciferin 4-monooxygenase (Photinus pyralis) (UniProt P08659); assay: firefly luciferase enzyme inhibitors, primary screen, biochemical, luminescence, purified enzyme, 2006 set (AID 1141); details: SteadyGlo luminescence, 30 min, higher = more signal, called active from +8 up or from −8 down;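 also: cell-free assay with purified firefly luciferase at 100 ng per well in PBS; test concentration not given here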
Chain of Luciferin 4-monooxygenase (Photinus pyralis) (P08659 whole entry, looked up): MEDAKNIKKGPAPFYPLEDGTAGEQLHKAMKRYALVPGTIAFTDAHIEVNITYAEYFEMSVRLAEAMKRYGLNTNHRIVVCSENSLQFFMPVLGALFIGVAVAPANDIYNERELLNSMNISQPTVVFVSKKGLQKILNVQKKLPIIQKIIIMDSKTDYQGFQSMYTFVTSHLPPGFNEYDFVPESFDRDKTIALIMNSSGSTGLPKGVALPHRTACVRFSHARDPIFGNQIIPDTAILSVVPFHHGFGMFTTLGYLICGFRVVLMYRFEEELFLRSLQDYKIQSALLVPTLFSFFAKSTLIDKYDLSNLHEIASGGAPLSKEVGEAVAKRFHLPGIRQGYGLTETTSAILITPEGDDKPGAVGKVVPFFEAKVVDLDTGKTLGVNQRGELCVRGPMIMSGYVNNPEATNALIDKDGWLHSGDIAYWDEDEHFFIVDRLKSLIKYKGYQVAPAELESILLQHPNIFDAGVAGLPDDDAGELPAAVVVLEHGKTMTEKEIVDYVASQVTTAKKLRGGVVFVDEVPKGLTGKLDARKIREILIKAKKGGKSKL

| SMILES | composite z-score (Albumin (Bos taurus)) | composite Z-score [1] | composite z-score [2] | composite z-score [3] | composite z-score [4] | composite z-score [5] | composite z-score [6] | composite z-score (Sam68 (KHDRBS1)) | composite z-score [7] | composite z-score [8] | composite z-score [9] | composite z-score [10] | composite z-score [11] | composite z-score [12] | composite z-score [13] | composite z-score [14] | z-score [15] | composite z-score (Lefty1) | composite z-score [16] | z-score [17] |
| --- | --- | --- | --- | --- | --- | --- | --- | --- | --- | --- | --- | --- | --- | --- | --- | --- | --- | --- | --- | --- |
| COc1ccc(-c2cc3c(c(-c4ccc(Oc5ccccc5)cc4)n2)[Si](C(C)C)(C(C)C)OC3)cn1 | -0.344 | -0.108 (inactive) | -0.0311 | -0.132 | -0.163 | 0.0687 | -0.232 | -0.0667 | -0.0581 | 0.478 | 0.0674 | -0.221 | 0.158 | -0.424 | 0.525 | -0.224 | -0.0734 | 0.278 | -0.12 | 0.223 (inactive) |
| O=C(NCCN1CCOCC1)C1N=C(c2ccc(OCCCO)cc2)N(c2ccccc2)O1 (stereo not given) | 0.439 | 0.267 (inactive) | 0.0261 | 0.119 | 0.835 | 2.79 | 0.908 | 1.3 | 1.41 | 0.691 | 1.22 | 1.29 | 0.124 | 0.545 | 1.52 | 1.58 | 1.23 | 0.813 | 0.61 | -8.16 (active) |
| CCC[C@@H]1C[C@@]1(CCC)[C@@H](NC(=O)c1ccccc1)c1cccc(Cl)c1 | 0.941 | 0.432 (inactive) | 1.38 | 0.808 | 0.326 | 2.63 | 0.245 | 1.33 | 0.0667 | 0.954 | 1.52 | 1.17 | 0.535 | 0.596 | 0.219 | -0.331 | 0.349 | -0.544 | 1.11 | 0.841 (inactive) |
| [N-]=[N+]=NCc1ccccc1[C@@H]1OC(c2ccc(OCCCO)cc2)=N[C@]1(Cc1ccccc1)C(N)=O | 0.979 | -0.791 (inactive) | 0.526 | 0.0646 | 0.783 | 1.79 | 0.222 | 1.3 | -0.692 | 1.16 | 0.888 | 1.25 | 1.22 | 1.06 | 1.28 | 0.0766 | 0.199 | 0.186 | 1.06 | -0.0322 (inactive) |
| C=CCOC(=O)[C@H]1[C@@H]2C(=O)O[C@@H](c3ccccc3)[C@@H](c3ccccc3)N2[C@@H](c2ccc(OCCOC(=O)[C@H]3C[C@H]4C(=O)N[C@@H](CCCCN(C)C)C(=O)N4[C@H]3c3ccc(O)cc3)cc2)[C@]12C(=O)Nc1ccc(I)cc12 | 0.412 | 0.432 (inactive) | 0.282 | -0.0028 | 0.493 | 1.45 | 0.651 | 1.31 | 1.18 | 1.15 | 2.49 | 1.23 | 0.739 | 0.991 | 1.34 | 1.64 | -0.665 | 1.59 | 0.784 | 0.69 (inactive) |
| CC(C)[Si]1(C(C)C)O[C@@H](c2ccccc2)c2cc(-c3ccc(-c4ccc(Cl)c(Cl)c4)o3)nc(-c3ccccc3)c21 | 0.473 | -0.0194 (inactive) | -0.0918 | -0.133 | 0.233 | 0.308 | 0.0588 | 0.278 | -0.432 | 0.989 | 2.46 | 0.361 | -0.289 | 0.291 | -0.139 | 0.0622 | -0.133 | -0.0995 | 0.533 | -0.266 (inactive) |
| CC(C)C(O)C1C=CC2C(=O)NC(=O)C2N1Nc1ccc(Cl)cc1Cl (stereo not given) | 0.523 | 0.449 (inactive) | -0.0414 | -0.0659 | 0.751 | 1.78 | 1.33 | 0.531 | -0.827 | -0.478 | 1.03 | 1.19 | 1.08 | 0.921 | 0.345 | -0.292 | -0.518 | -0.556 | 1.35 | -0.089 (inactive) |
| COc1cc2c(cc1OC)CN(C(=O)[C@H]1[C@@H]3C(=O)O[C@@H](c4ccccc4)[C@@H](c4ccccc4)N3[C@@H](c3ccc(O)cc3)[C@]13C(=O)Nc1ccccc13)CC2 | -0.134 | 2.52 (inactive) | -0.0672 | 0.0481 | 0.402 | 2.34 | 0.399 | 1.07 | 0.139 | 0.777 | 1.65 | 1.19 | 0.81 | 0.253 | 0.354 | 0.39 | -0.517 | 0.331 | 0.115 | -0.204 (inactive) |
| C=CCN1C(=O)[C@@]2(Cc3ccccc31)N=C(c1ccc(OCCCO)cc1)O[C@H]2c1ccccc1 | -0.519 | 0.302 (inactive) | 0.307 | 0.125 | 0.401 | 2.8 | 0.843 | 1.17 | 0.885 | 1.17 | 2.49 | 1.19 | 1.02 | 0.039 | 1.35 | 0.988 | 1.1 | 0.368 | 0.495 | -2.65 (inactive) |
| CCCC=C(CCC)[C@@H](NC(=O)c1cccs1)c1ccc(C(F)(F)F)cc1 | 0.868 | 0.23 (inactive) | 0.224 | -0.0027 | 0.173 | 0.0705 | 0.156 | 1.23 | -0.595 | 0.79 | 0.51 | 1.23 | -0.201 | 0.936 | 0.572 | 0.0183 | 0.627 | 0.735 | 0.83 | -2.34 (inactive) |
| COc1ccc(CCNC(=O)[C@@]2(Sc3ccc(C)cc3)CC(=O)N(C3Cc4ccccc4C3)[C@@H]2c2ccc(CO)cc2I)cc1 | -0.101 | -0.235 (inactive) | 0.0425 | -0.192 | 0.729 | 1.17 | -0.286 | 0.608 | -0.235 | -1.26 | 1.13 | 0.255 | 0.235 | -0.716 | -0.816 | -0.944 | 1.43 | -1.04 | -0.176 | -0.704 (inactive) |

From PubChem BioAssay
